Source: PubChem
MCL1-BIM inh – inhibitors of MCL1 binding to BIM-BH3, primary screen, biochemical, fluorescence polarization. 320,000 compounds, 0.68% hits. inhibition, % at 10.9 µM. GST-MCL1 / FITC-Bim-BH3 fluorescence polarization. AID 2057, 2009. Induced myeloid leukemia cell differentiation protein Mcl-1 (Homo sapiens), Q07820;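 active means inhibition above the mean inhibition of all tested compounds plus 3 SD, set per campaign, cut at about 40% in these data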;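 further: higher means more loss of mP so more displacement of Bim peptide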
BCLXL inh – inhibitors of human Bcl-xL, primary screen, biochemical, fluorescence polarization, HTS; AID 2129, 2009; Bcl-2-like protein 1 (Homo sapiens), Q07817; GST-Bcl-xL / FITC-Bim BH3 peptide fluorescence polarization; inhibition, % at 10.9 µM; 320,000 compounds, 0.7% hits;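 active means inhibition above the mean of all tested compounds plus 3 SD, cutoff set per campaign, cut at about 30% in these data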;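 further: inhibitors lower millipolarization by displacing the labeled peptide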
Target sequence (Q07817 whole entry, looked up): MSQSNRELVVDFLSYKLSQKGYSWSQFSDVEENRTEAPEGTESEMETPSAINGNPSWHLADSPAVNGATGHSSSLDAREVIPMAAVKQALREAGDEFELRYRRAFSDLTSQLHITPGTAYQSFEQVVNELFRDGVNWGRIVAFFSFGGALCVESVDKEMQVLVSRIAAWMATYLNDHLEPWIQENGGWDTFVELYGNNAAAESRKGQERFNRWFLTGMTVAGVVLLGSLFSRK
GLD-1 TGE inh – GLD-1/TGE RNA complex disruptors, primary screen, biochemical, fluorescence polarization; Female germline-specific tumor suppressor gld-1 (Caenorhabditis elegans), Q17339; purified GLD-1 + fluorescein TGE RNA; inhibition, % at 5.96 µM; 320,000 compounds, 0.44% hits; AID 2280, 2010;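 active means percent inhibition above a per-plate cutoff, the plate mean of test compounds plus 3 SD, cut at about 30% in these data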
Target sequence (Q17339 whole entry, looked up): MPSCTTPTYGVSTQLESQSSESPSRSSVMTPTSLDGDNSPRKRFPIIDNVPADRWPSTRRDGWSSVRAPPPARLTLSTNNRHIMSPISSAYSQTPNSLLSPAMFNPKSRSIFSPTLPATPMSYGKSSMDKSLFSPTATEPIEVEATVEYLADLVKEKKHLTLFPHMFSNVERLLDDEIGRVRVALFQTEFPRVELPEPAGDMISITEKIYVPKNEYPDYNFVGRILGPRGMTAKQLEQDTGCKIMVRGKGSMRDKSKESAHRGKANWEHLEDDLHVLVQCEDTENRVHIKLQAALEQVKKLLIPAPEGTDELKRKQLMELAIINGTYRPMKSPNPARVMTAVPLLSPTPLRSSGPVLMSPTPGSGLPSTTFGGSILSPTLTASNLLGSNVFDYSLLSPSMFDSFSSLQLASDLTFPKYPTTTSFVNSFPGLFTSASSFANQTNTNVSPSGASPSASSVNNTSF
Mcl1-Bid inh – Mcl-1/Bid binding inhibitors, primary screen, biochemical, TR-FRET, 1536-well; AID 1021, 2008; inhibition, % at 21.7 µM; 220,000 compounds, 0.97% hits; Induced myeloid leukemia cell differentiation protein Mcl-1 (Homo sapiens), Q07820; TR-FRET Mcl-1/Bid-Dy647 peptide binding;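 active means compounds that cut the binding signal by more than half at the single screening dose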;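 further: His-tagged Mcl-1 with europium anti-His antibody binding Bid BH3 peptide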
Mcl-1 Bim block – inhibitors of Bim peptide binding to Mcl-1, primary screen, biochemical, bead-based flow cytometry, multiplex; 190,000 compounds, 0.1% hits; Bim peptide-Mcl-1 binding; AID 1009, 2008; Induced myeloid leukemia cell differentiation protein Mcl-1 (Homo sapiens), Q07820; inhibition, % at 10 µM; in the data active means inhibition above about 40%
Mcl1-Noxa inh – Mcl-1/Noxa binding inhibitors, primary screen, biochemical, TR-FRET, 1536-well; Induced myeloid leukemia cell differentiation protein Mcl-1 (Homo sapiens), Q07820; TR-FRET Mcl-1/Noxa peptide binding, 2 h; inhibition, % at 21.7 µM; 220,000 compounds, 1.5% hits; AID 1022, 2008;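 active means compounds that cut the protein-peptide binding signal by more than 50% relative to plate controls in a single-dose test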;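 further: His-tagged Mcl-1 with rhodamine Noxa BH3 peptide and terbium anti-His antibody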
Of the large screens only hits and unclear results are named; the others gave an inactive call. This is a sample that favours compounds with a hit; in the whole collection about 2.3% have one here.

CCN1C(=O)C(=O)N(CC(=O)NC(C)CCc2ccccc2)C1=O (stereo unspecified)	none (no result: Mcl1-Bid inh, Mcl-1 Bim block, Mcl1-Noxa inh)
COc1ccc(N=CC2=C(Nc3ccc(OC)cc3)c3c(C)nn(-c4ccccn4)c3CC2)cc1	MCL1-BIM inh active, BCLXL inh active, GLD-1 TGE inh active (no result: Mcl1-Bid inh, Mcl-1 Bim block, Mcl1-Noxa inh)
CCCCOc1ccc2c(c1)C(=O)c1cc(O)ccc1-2	GLD-1 TGE inh 139
O=C(CCS(=O)(=O)c1ccc(Br)s1)NC1CCCCCC1	Mcl1-Bid inh 78.1
CCN1/C(=C/c2ccc3cc(C)ccc3[n+]2CC)Sc2ccccc21	GLD-1 TGE inh 57
O=C(/C=C/c1ccc(Br)o1)Nc1nnc(C2CC2)s1	Mcl1-Noxa inh 62 (no result: Mcl-1 Bim block)
CC1=C(C(=O)OCC(C)C)C(c2ccsc2)NC(=O)N1 (stereo unspecified)	Mcl1-Noxa inh 79
COCC(=O)Oc1c(Sc2ccccc2[N+](=O)[O-])c(C)nn1C(C)(C)C	none
CCCn1c(N)c(C(=O)CSc2nnc(-c3cccs3)n2C2CC2)c(=O)[nH]c1=O	none (no result: MCL1-BIM inh, BCLXL inh, Mcl1-Bid inh, Mcl-1 Bim block, Mcl1-Noxa inh)
COc1ccc(-n2c(O)c(/C=N/Nc3nc(C)cc(C)n3)c3ccccc3c2=O)cc1OC	none
O=c1oc(-c2cccnc2)nc2ccccc12	none
COc1cc(OC)cc(-c2nnc(NC(=O)c3ccc4c(c3)OCCO4)o2)c1	none (no result: Mcl1-Bid inh, Mcl-1 Bim block, Mcl1-Noxa inh)
Cc1ccc(/C=C/C2=Cc3c(sc(NC(=O)CSc4n[nH]c(N)n4)c3C#N)C(C)(C)C2)o1	MCL1-BIM inh 61, BCLXL inh 54, GLD-1 TGE inh 37, Mcl1-Noxa inh 97
COc1cc2c(cc1NC(=S)NC(=O)/C=C/c1ccc(OC)c(OC)c1)oc1ccccc12	Mcl1-Bid inh 62 (no result: MCL1-BIM inh, BCLXL inh, GLD-1 TGE inh)
CCc1ccc(Nc2nc(C)cc(C)n2)cc1	none (no result: Mcl1-Bid inh, Mcl-1 Bim block, Mcl1-Noxa inh)
CCOC(=O)c1ccccc1NC(=O)COC(=O)CN1C(=O)C2CC=CCC2C1=O (stereo unspecified)	none (no result: Mcl1-Bid inh, Mcl-1 Bim block, Mcl1-Noxa inh)
Cc1ccccc1NC(=O)C1Cc2ccccc2C(=O)O1 (stereo unspecified)	none
CCOc1ccc(C2C(C#N)=C(N)SC(N)=C2C#N)cc1OC	none
CCCC(C(=O)N(C)CC(=O)Nc1ccc(N2CCOCC2)cc1)c1ccccc1 (stereo unspecified)	none (no result: Mcl1-Bid inh, Mcl-1 Bim block, Mcl1-Noxa inh)
COc1ccc2cc(C3CC(c4cccs4)=NN3C(C)=O)c(Cl)nc2c1 (stereo unspecified)	Mcl1-Bid inh 54 (no result: Mcl-1 Bim block)
Nc1ccc(C(=O)Nc2ccc(Nc3ccncc3)cc2)cc1	none (no result: Mcl-1 Bim block)
COc1ccc(Cc2c(O)nc(SC)n(C(C)=O)c2=O)cc1	Mcl-1 Bim block 67.0
O=S(=O)(Nc1cc(Sc2ncn[nH]2)c(O)c2ccccc12)c1ccccc1	Mcl1-Noxa inh 83 (no result: MCL1-BIM inh, BCLXL inh, GLD-1 TGE inh)
CCOC(=O)c1nn(-c2ccccc2)c(C#N)c1N	Mcl-1 Bim block 41
Cc1cc(C)c(NC(=O)COC(=O)c2cccc3c2C(=O)c2ccccc2C3=O)c(C)c1	none
COc1ccc(OCc2nnc(SCC(=O)Nc3nnc(C4CC4)s3)n2C)cc1	none (no result: Mcl1-Bid inh, Mcl-1 Bim block, Mcl1-Noxa inh)
O=C(NC1CC1)C1=C[C@@H](c2c[nH]c3ccccc23)C[C@@H](OCc2ccc(CO)cc2)O1	BCLXL inh 39 (no result: Mcl-1 Bim block)
O=C(COCC(=O)NCc1ccccc1)NCc1ccccc1	Mcl-1 Bim block 49
CCc1nnc(NS(=O)(=O)c2ccc(NC(=S)NC(=O)/C=C/c3ccccc3)cc2)s1	Mcl1-Noxa inh 58.4
CCC1(O)CC(c2ccccc2)=NN1C(=O)c1ccccc1F (stereo unspecified)	none (no result: Mcl1-Bid inh, Mcl-1 Bim block, Mcl1-Noxa inh)
O=C(O)c1cccc(N2C(=O)/C(=C/c3ccc(SCc4ccc(Cl)cc4)o3)SC2=S)c1	Mcl1-Bid inh 84, Mcl1-Noxa inh 89 (no result: MCL1-BIM inh, BCLXL inh, GLD-1 TGE inh)
O=C(CN1C(=O)COc2ccccc21)N(Cc1ccc2c(c1)OCO2)CC1CCCO1 (stereo unspecified)	Mcl1-Bid inh 100
CCNc1sc(C(=O)c2cccs2)c(N)c1-c1nc2ccccc2s1	Mcl1-Noxa inh 55
C=CCn1c(=O)/c(=C2/SC(C)=C(C)N2CC)s/c1=C1/C(=O)N(CC)C(=S)N1c1ccccc1	Mcl1-Bid inh 59
O=C(Nc1ccc(N2CCOCC2)cc1)c1cnsn1	none (no result: MCL1-BIM inh, BCLXL inh, GLD-1 TGE inh)
O=C(Cc1ccc(Br)cc1)Nc1ncc([N+](=O)[O-])s1	Mcl1-Noxa inh 70 (no result: Mcl-1 Bim block)
O=C(N/N=C/c1ccco1)c1cccc(N2Cc3ccccc3C2)c1	Mcl1-Noxa inh 75.2
O=C(NC(=S)NCCC1=CCCCC1)c1ccccc1Br	Mcl1-Noxa inh 68.4
O=C(CN(C1CCCCC1)S(=O)(=O)c1ccccc1)N1CCCC1	none
CCCCCCn1nc(C(=O)Nc2nc3c(s2)CCCC3)c2ccccc2c1=O	Mcl-1 Bim block 45
CCc1nnc(NS(=O)(=O)c2ccc(NC(=S)NC(=O)/C=C/c3ccc(C(C)C)cc3)cc2)s1	Mcl1-Bid inh 100.3 (no result: Mcl1-Noxa inh)
CCSc1nnc(NC(=O)CN2C(=O)NC3(CCCC3)C2=O)s1	none (no result: Mcl1-Bid inh, Mcl-1 Bim block, Mcl1-Noxa inh)
CN(CC(=O)Nc1ccc(F)cc1)C(=O)CSc1nc2ncc(Cl)cc2[nH]1	Mcl1-Noxa inh 67
CCCCn1c(N)c(N(CCC(C)C)C(=O)c2ccc(N3CCCC3=O)cc2)c(=O)[nH]c1=O	none (no result: Mcl1-Bid inh, Mcl-1 Bim block, Mcl1-Noxa inh)
Cc1cccc(NC(=O)c2ccc(S(=O)(=O)N3CCCC3)cc2)c1C	none (no result: Mcl1-Bid inh, Mcl-1 Bim block, Mcl1-Noxa inh)
COc1ccc2nc3cccc(OC)c3nc2c1	BCLXL inh 46
O=C(CSc1nc2ccccc2n1CCc1ccccc1)c1ccc(O)c(O)c1	Mcl1-Bid inh 52, Mcl1-Noxa inh 102 (no result: MCL1-BIM inh, BCLXL inh, GLD-1 TGE inh)
CC(C)OC(=O)c1ccc(NC(=S)NC(=O)c2cncc(Br)c2)cc1	none (no result: Mcl1-Bid inh, Mcl-1 Bim block, Mcl1-Noxa inh)
CCn1cc(C(=O)O)c(=O)c2cc(F)c(N/N=C/c3ccccc3[N+](=O)[O-])cc21	Mcl1-Bid inh 62, Mcl1-Noxa inh 55
O=C(CCN1C(=O)/C(=C/c2ccc(Cl)cc2)SC1=S)Nc1cccc(C(=O)O)c1	none (no result: Mcl1-Bid inh, Mcl-1 Bim block, Mcl1-Noxa inh)
O=C(NC(=S)N1CCOCC1)c1cn(-c2ccccc2)nc1-c1ccc(F)cc1	none (no result: Mcl1-Bid inh, Mcl-1 Bim block, Mcl1-Noxa inh)
O=C(COC(=O)c1cc(Br)ccc1Cl)NC1CCCC1	none
COc1ccc(-c2nnn(CC(=O)N(CCCO)C(C(=O)NC3CCCC3)c3ccncc3)n2)cc1 (stereo unspecified)	Mcl1-Bid inh 87
CNc1ccc(/C=C(\C#N)c2ccccn2)cc1[N+](=O)[O-]	MCL1-BIM inh 40, BCLXL inh 37, Mcl1-Noxa inh 64
COc1ccc(CNC(=O)COC(=O)c2ccc(Br)cc2)cc1	BCLXL inh 32.7
O=C(Nc1nc2n(n1)C(c1ccccc1)C=C(c1ccccc1)N2)c1ccco1 (stereo unspecified)	MCL1-BIM inh 40.0
O=C(COC(=O)c1ccccc1Br)NCCC1=CCCCC1	none
COc1cc(OC)c(N(C)C(=O)c2cc3c(s2)-c2ccccc2S(=O)(=O)C3)cc1Cl	none (no result: Mcl1-Bid inh, Mcl-1 Bim block, Mcl1-Noxa inh)
